D1 agonist: activates the human D1 dopamine receptor | HEK293 T-REx D1 cells, calcium flux, agonist mode | activation, % at 2 µM | 360,000 compounds, 1% hits; further: 0% is about no effect
Target sequence (P21728 whole entry, looked up): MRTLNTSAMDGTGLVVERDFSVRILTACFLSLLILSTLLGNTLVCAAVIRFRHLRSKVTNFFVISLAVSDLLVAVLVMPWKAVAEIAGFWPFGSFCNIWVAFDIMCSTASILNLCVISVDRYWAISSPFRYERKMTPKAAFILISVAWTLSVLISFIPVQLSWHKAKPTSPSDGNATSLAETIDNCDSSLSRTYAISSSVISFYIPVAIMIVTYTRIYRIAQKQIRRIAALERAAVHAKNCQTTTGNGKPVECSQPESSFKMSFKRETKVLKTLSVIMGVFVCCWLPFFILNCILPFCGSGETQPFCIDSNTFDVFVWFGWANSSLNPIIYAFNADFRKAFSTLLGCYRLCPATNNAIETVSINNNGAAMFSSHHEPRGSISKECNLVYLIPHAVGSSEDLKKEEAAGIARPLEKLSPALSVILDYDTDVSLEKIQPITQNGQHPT
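Tetracycline-induced HEK293 TREx D1 cells, force-coupled to calcium signalling, were dye-loaded with a no-wash calcium kit. Compound was pin-added after a 10 s baseline. Fluorescence was read kinetically at 1 cycle/s for 180 s, with calcium rises flagged as agonism.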
TRHR enhancer: allosteric enhancers of human TRH receptor. P34981. TRHR cells, fluo-8 calcium fluorescence, EC20 TRH enhancement. enhancement, % at 2 µM. 360,000 compounds, 0.66% hits. AID 493056; in the data active means enhancement above about 30%; further: 0% is about no effect
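TRHR-expressing cells loaded with fluo-8 calcium dye were read kinetically (ex 480/em 530) during compound addition, then stimulated with an EC20 of TRH (10 nM final). Enhancement of the Gq-mediated intracellular calcium response was scored.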
TRHR ag: activates the human TRH receptor; AID 493084; P34981; TRHR cells, calcium flux fluo-8, FDSS agonist mode; 360,000 compounds, 0.18% hits; activation, % at 2 µM; further: 0% is about no effect
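Fluo-8-loaded TRHR cells; 10 s baseline, compound added, kinetic Ca2+ fluorescence read 1/s, agonist mode.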
D1 antag: antagonists of human D1 dopamine receptor; AID 504652; HEK293 TREx D1 cells, calcium flux, dopamine EC80; hits give low values; P21728; activity change, negative = inhibition, % at 10 µM; 360,000 compounds, 3.2% hits; in the data active means activity change below about -30%; further: on the % scale 0 is the no-effect control and ±100 the full control effect
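Allosteric or orthosteric antagonism assessed as attenuation of the calcium response to EC80 dopamine, added 180 s after compound, in induced HEK293 Trex D1 cells loaded with no-wash calcium dye.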
D1 potentiator: human D1 dopamine receptor positive modulation; P21728; HEK293 TREx D1 cells, calcium flux, dopamine EC20 potentiation; potentiation, % at 10 µM; 360,000 compounds, 0.036% hits; in the data active means potentiation above about 30%; further: 0% is about no effect
* = called active by the depositor; . = no result shown; ! = not active in a repeat. Rows were chosen to be rich in hits. Some 4.7% of all compounds tested hit in one or more screens of this group. Unless noted, no stated cut-off is given here; in the data, active means activation above about 30%; inactive means the rest.

SMILES	D1 agonist	TRHR enhancer	TRHR ag	D1 antag	D1 potentiator
CCN(CC)S(=O)(=O)c1cc(C)ccc1SC	0	-8	0	-38*	5
CCc1ccc2oc(C(=O)Nc3ccccc3C(=O)OC)cc(=O)c2c1	3	9	0	-17	1
CCOc1cc(C)c(C(C)C)cc1S(=O)(=O)n1cnc(C)c1	3	8	0	-31*	-14
COc1ccc(-c2nc3ccccc3s2)cc1NC(=O)c1cccc([N+](=O)[O-])c1C	-1	23	0	4	-1
Cc1ccc(S(=O)(=O)N(C)CCCC(=O)Nc2ccncc2)cc1	22	2	1	-35*	.
CCOC(=O)c1cc(C(=O)OCC)c2ccccn2c1=O	1	-8	0	-33*	-3
CCC(=O)N1CCc2cc(Br)cc(S(=O)(=O)CCC(=O)NCc3ccccc3)c21	1	-2	0	-5	1
CCN1CCN(c2nc3c(C)cccn3c(=O)c2/C=C(\C#N)S(=O)(=O)c2ccccc2)CC1	2	11	1	-13	-5
COc1ccc(C(C)=O)cc1Cn1nc(C)c([N+](=O)[O-])c1C	1	-6	0	-1	-4
O=C(NC(=O)N1CCN(c2cccc(Cl)c2)CC1)c1ccccc1	4	-5	0	-29	-11
CCOc1ccc(NC(=O)CC2C(=O)N(c3ccccc3)C(=O)N2C2CCCC2)cc1 (stereo not given)	3	2	1	3	0
COc1ccc2c(c1)c1c(c(=O)n(-c3ccccc3C)c(=O)n1C)n2C	0	2	0	-1	2
N#C/C(=C/c1ccc(Cl)cc1)c1nc(-c2ccc(Br)cc2)cs1	2	-3	1	-7	-3
Cc1cccc(-n2c(O)c(/C=N/NC(=O)c3ccccc3Cl)c3ccccc3c2=O)n1	8	15	5	1	-3
O=C(COC(=O)Cc1ccc(F)cc1)NCCc1ccccc1	2	-1	-1	-5	-3
CN(CC(=O)NC(=O)NCc1ccccc1)Cc1ccc(Cl)cc1	1	9	0	2	-4
Cc1cccc(N2CCN(S(=O)(=O)c3c(C)[nH]c(C)c3C(=O)N3CCCCC3)CC2)c1C	13	30*	1	-16	-11
O=C(NCc1ccccc1)c1ccc(S(=O)(=O)N2CCCc3ccccc32)cc1	5	-6	0	11	-10
O=C(O)C1=C[C@@H](c2coc3ccccc3c2=O)C[C@@H](OCc2ccc(CO)cc2)O1	-5	-5	0	-22	0
Cc1cccc(Nc2nc(-c3c(C)nc4ccccn34)cs2)c1	8	5	-1	-46*	-2
CC(NC(=S)Nc1ccc(OC(F)F)c(Cl)c1)C(C)(C)C (stereo not given)	20	-25	3	-88*	-14
COc1cc(CNC2CCCC2)cc(Cl)c1OCc1ccccc1Cl	25	-9	0	8	10
CNc1c(NS(=O)(=O)c2ccc(Cl)s2)c(=O)oc2ccccc12	3	-7	1	12	-6
CC(C)CN(CC(C)C)C(=O)COc1ccccc1C(N)=O	4	4	0	-35*	-1
COc1cccc(Cn2c(N)c(C#N)c3nc4ccccc4nc32)c1OC	7	8	-1	-43*	-2
SMILES	D1 agonist	TRHR enhancer	TRHR ag	D1 antag	D1 potentiator
CCN(CC)CCNC(=O)c1ccc(NC(=O)c2cc(-c3ccco3)nc3ccccc23)cc1	2	-5	1	-40*	1
NC(=O)c1ccccc1NS(=O)(=O)c1ccc2c(c1)OCCO2	0	-5	0	-36*	-3
Clc1ccc(-c2csc(=Nc3cccnc3)n2CCCn2ccnc2)cc1Cl	6	-9	-1	13	-5
CCCC1=NN2C(=N)/C(=C\c3cc(C)n(Cc4ccccc4)c3C)C(=O)N=C2S1	150*	-1	0	-37*	1
O=S(=O)(Nc1ccc(N2CCCCC2)cc1)c1ccc(F)c(F)c1	58*	1	-1	-8	-3
C/C(CC(=O)Nc1cccc(Cl)c1Cl)=N\NC(=O)c1ccccc1C	3	0	0	-43*	-7
